Shiga toxin inh: A qHTS for Small Molecule Inhibitors of Shiga Toxin; Vero cells, Shiga toxin protein synthesis inhibition reporter; inhibition, % at 38.7 µM; 290,000 compounds, 9.2% hits; AID 2315, 2010; in the data active = inhibition mostly above about 28%, no sharp cut-off; inactive = mostly below about 43%; also: 0% is about no effect
RE007 growth inh: qHTS Assay for Inhibitors of the HIV-1 protein Vpr. S. pombe RE007 Vpr strain, BacTiter-Glo ATP luminescence, 24 h. Potency, µM (doses to about 92.2 µM), without a hit: at the highest dose activity change, negative = less growth, usual class: inhibitors. 360,000 compounds, 0.21% hits; active = well fitted falling curve with a large enough effect; inconclusive = small, poorly fitted or top-dose-only effect; inactive = no such curve, though single readings can be large or run the other way; also: potency is read from the fitted curve at half-maximal effect; % is scaled to controls: 0 for no effect and ±100 for the full control effect; nearly all actives have a fitted effect of over 50% in size
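Fission yeast RE007 carrying one integrated HIV-1 vpr copy, seeded at OD 0.01 in PMG+AL medium with 23 nL pinned compound. Grown 24 h at 30 degrees; viability read by BacTiter-Glo luminescence after 5 min.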
CHX counter: Cycloheximide Counterscreen for Small Molecule Inhibitors of Shiga Toxin. cell reporter, cycloheximide protein synthesis inhibition counterscreen. max response, %. 300,000 compounds, 12% hits. AID 2314, 2010; in the data active = max response mostly above about 13%, no sharp cut-off; inactive = mostly below about 14%; also: read at 38.3 µM for the half of the compounds with a filed dose; 0% is about no effect
LmPK inh: qHTS Assay for Inhibitors of Leishmania Mexicana Pyruvate Kinase (LmPK) | Q27686 | purified LmPK, Kinase-Glo ATP luminescence, 1 h | Potency, µM (highest dose often 57.5 µM), for the others: at the top dose activity change, negative = inhibition, most hits filed as inhibitors | 290,000 compounds, 0.37% hits | AID 1721, 2009; also: potency is read from the fitted curve at half-maximal effect; % is scaled to controls: 0 for no effect and ±100 for the full control effect
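qHTS format; LmPK 0.1 nM; substrates PEP 0.5 mM and ADP 0.1 mM. One-hour room-temperature incubation, then coupled luciferase luminescence; 0.5 nM enzyme wells mark activation.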
TbPYK inhibitor: qHTS of Trypanosoma Brucei Inhibitors; pyruvate kinase (Trypanosoma brucei), Q57TT1; TbPYK enzyme, Kinase-Glo Plus ATP luminescence, 45 min; Potency, µM (top dose mostly 76.8 µM), for inactives: top-dose activity, negative = inhibition, most hits filed as inhibitors; 410,000 compounds, 0.12% hits; also: potency is read from the fitted curve at half-maximal effect; % is scaled to controls: 0 for no effect and ±100 for the full control effect; nearly all actives have a fitted effect of over 50% in size
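Luminescence from Kinase-Glo Plus, added after a 45-minute room-temperature reaction, served as the end-point read-out. The enzyme and substrate were preincubated with compound before ADP (130 uM final) initiated turnover. Concentration-effect curves came from normalized qHTS data.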
Giardia FBPA inh: qHTS Assay for Inhibitors of Fructose-1,6-bisphosphate Aldolase from Giardia Lamblia. purified Giardia FBPA. Potency, µM (doses to about 59.6 µM), for inactives: at the highest dose activity, negative = inhibition, actives largely listed as inhibitors. 290,000 compounds, 0.71% hits. AID 2451, 2010; also: potency is read from the fitted curve at half-maximal effect; % is scaled to controls: 0 for no effect and ±100 for the full control effect; nearly all actives have a fitted effect of over 55% in size
Target sequence (A8B2U2 whole entry, looked up): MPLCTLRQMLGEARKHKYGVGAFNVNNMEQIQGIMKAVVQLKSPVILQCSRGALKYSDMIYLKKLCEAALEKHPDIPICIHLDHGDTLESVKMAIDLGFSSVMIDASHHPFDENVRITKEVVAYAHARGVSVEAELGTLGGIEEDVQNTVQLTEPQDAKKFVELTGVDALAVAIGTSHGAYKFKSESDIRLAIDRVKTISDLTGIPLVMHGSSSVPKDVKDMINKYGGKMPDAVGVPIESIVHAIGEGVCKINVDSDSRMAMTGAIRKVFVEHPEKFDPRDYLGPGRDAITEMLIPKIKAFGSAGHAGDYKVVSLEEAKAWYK
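40 nM FBPA preincubated 10 min at RT with compound (up to 57.5 uM final), then substrate plus GAPDH/TPI/NAD/arsenate coupling and diaphorase/resazurin added. Fluorescence read after 20 min at RT, 525/598 nm.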
Numbers without * were called inactive; ? = inconclusive; / = no result shown; [ ] = another dose, or the depositor's remark. Only a selection was taken, and hits are over-represented in it overall. Unless noted, calls follow the shape of the dose curve; as a rule, active = well fitted curve in the direction sought with a large enough effect; inconclusive = small, poorly fitted or top-dose-only effect, or another doubt; inactive = no such curve, though single readings can be large; an effect the other way counts as inactive or inconclusive.

SMILES	Shiga toxin inh	RE007 growth inh	CHX counter	LmPK inh	TbPYK inhibitor	Giardia FBPA inh
CCN(Cc1ccccc1)C(=O)C1CCN(S(=O)(=O)c2ccc3c(c2)CCCN3C(C)=O)CC1	/	/	/	/	-0.2%	/
Cc1ccc2nc(N3CCOCC3)c(C=O)cc2c1	35.6	-18.6%	25.7*	-0.1%	1.5%	-1.9%
Cc1cc(C)c(C(=O)CSc2nc3ccccc3c(=O)[nH]2)cc1C	-2.1	-8.6%	-1.2	6.9%	5.0%	1.0%
CCOc1ccc(Nc2nc(-c3cccnc3)cs2)cc1	57.4*	49.3%	40.2*	-4.7%	3.8%	-4.9%
CCOc1ccc(C(=O)/C=C/c2ccc(SC)cc2)cc1	2.2	-5.0%	19.2	-6.0%	-0.7%	-7.5%
Cc1oc(-c2ccc3c(c2)OCCO3)cc1C(=O)NCC(=O)O	-9.7	-0.3%	-3.4	-0.6%	-20.1%	-0.3%
Cn1c(-c2ccc(F)cc2)cnc1NCc1cc2c(cc1[N+](=O)[O-])OCO2	28.0	-11.9%	32.8*	4.9%	-0.2%	?
COC(=O)c1ccc(C(=O)OC)c(NC(=O)Oc2ccccc2)c1	14.5	-15.3%	12.6	-11.7%	3.1%	1.5%
CNC(=O)/C(C#N)=C/c1ccc(-c2ccc(Cl)cc2)o1	76.3*	?	27.7*	-1.5%	-6.1%	2.7%
CN(C)C1(CNC(=O)c2ccc(Cl)c(S(=O)(=O)NCc3ccco3)c2)CCCCC1	38.0	-11.0%	22.8*	5.9%	-13.4%	1.7%
CNC1=CN(O)C(c2ccccc2)=c2cc(Cl)ccc2=N1	4.0	/	-0.4	/	-3.8%	9.3%
Cc1ccc(NC(=O)C(=O)NCc2ccc(/C=N/NC(=O)c3c(C)nc4ccccn34)o2)cc1	38.8	-12.9%	28.4*	-8.6%	-1.1%	-7.4%
COc1ccc(NC(=O)C(=O)NNC(=O)c2cccs2)c(OC)c1	7.7	-6.8%	-2.8	-2.8%	1.1%	/
O=C(CSc1ncnc2c1cnn2-c1ccccc1)Nc1ccccc1	-6.5	-12.0%	-2.6	0.2%	8.6%	5.9%
Cc1nc2ccc(S(=O)(=O)N(CC(=O)Nc3ccc(Cl)cc3)Cc3ccccc3)cc2s1	/	/	/	/	-6.0%	/
CC(C)=C1C2CCC1C1C(=O)N(c3ccc4c(c3)OCO4)C(=O)C21 (stereo unspecified)	-3.7	/	-4.7	-0.9%	-23.7%	-9.5%
CN(C)C=Nc1ccc2nn(-c3ccccc3)nc2c1	92.7*	?	43.4*	-6.9%	4.3%	-14.2%
C/C(=N\NC(=O)c1sccc1C)c1cccnc1	89.1*	0.9%	41.3*	-8.0%	6.4%	-10.5%
Cc1cccc(-c2nc(CN3CCCC(C(=O)N4CCN(c5cc(Cl)ccc5C)CC4)C3)c(C)o2)c1 (stereo unspecified)	/	/	/	/	-0.4%	/
COc1ccc(Cn2c(=O)c3ccccc3n3c(-c4ccc(C)cc4)nnc23)cc1	/	/	/	/	1.3%	/
O=C(CCSc1ccccc1)NCC1CCCO1 (stereo unspecified)	63.4*	-0.8%	29.4*	-1.3%	-3.9%	8.3%
NC(=O)c1cnn(-c2ccc3ccccc3c2)c1N	38.7	1.1%	23.6*	0.2%	11.4%	-4.9%
Cc1ccc(C(=O)N/N=C\c2cccnc2)s1	55.4*	-7.0%	30.5*	0.3%	-6.4%	/
CCCNC(=O)c1cc(Cl)c(NC(=O)C2=CSCCO2)cc1OC	19.1*	-7.6%	20.2	-8.1%	0.0%	/
O=C(CSc1nc2c([nH]c3ccccc32)c(=O)n1-c1ccccc1)c1ccc(Cl)cc1	/	/	/	/	-4.6%	/
SMILES	Shiga toxin inh	RE007 growth inh	CHX counter	LmPK inh	TbPYK inhibitor	Giardia FBPA inh
CC(C)c1ccc(CNc2ccc([N+](=O)[O-])cn2)cc1	74.2*	?	54.7*	6.6%	-0.7%	-6.0%
COC(=O)C1=C(C)[C@@H](O)[C@@H](C)[C@H](c2c(OC)c(OC)c(C)c(OC)c2OC)O1	/	/	/	/	/	5.5%[12.9 µM]
Cc1ccc(CNC(=O)CCCn2c(=O)c3ccccc3n(Cc3ccc(Cl)cc3)c2=O)cc1	/	/	/	/	-0.6%	/
Cc1c(-c2nsc(NC(=O)c3cccs3)n2)nnn1-c1ccc(Cl)cc1	/	/	/	/	-2.0%	/
C[C@H](NC(=O)Cc1cc(F)cc(F)c1)C(=O)N[C@@H](C(=O)OC(C)(C)C)c1ccccc1	-35.4	/	-6.4	/	/	0.0%
COc1ccc(-c2nc(C#N)c(NCc3cccnc3)o2)cc1OC	-12.1	-3.0%	-2.6	0.7%	-6.2%	4.6%
CCC1c2ccc(C)n2CCN1C(=O)Nc1ccccc1OC (stereo unspecified)	28.7*	-13.1%	14.6*	6.7%	1.1%	?
COc1ccc(C(C[N+](=O)[O-])c2c(-c3ccccc3)cc3ccccn23)c(OC)c1 (stereo unspecified)	71.3*	?	54.9	1.8%	2.2%	?
O=C(c1ccccc1Cl)n1nc(-c2cccnc2)nc1NCc1ccc(F)cc1	/	/	/	/	0.8%	/
CC1=C/C(=N\OS(=O)(=O)c2ccccc2)C(C(C)C)=CC1=O	37.5	?	21.5*	-3.0%	-3.3%	11.2µM*
CCOc1ccccc1CNC(=O)C1CCN(C(=O)N2CCOc3ccc(Cl)cc32)CC1	/	/	/	/	3.1%	/
CN1CCc2nc(SCC(=O)OC(C)(C)C)c(C#N)cc2C1	79.5*	-3.2%	35.5*	-6.2%	-6.3%	?
NS(=O)(=O)c1ccc(-c2ccc(/C=C3\C(=O)Nc4cc(Cl)ccc43)o2)cc1	-3.0	-2.1%	3.1	4.5%	2.9%	-0.5%
N#C/C(=C\c1ccccc1)C(=O)NC1CC1	4.6	-22.6%	8.5	-5.9%	-3.6%	4.2%
CCOc1ccc(C(=O)N2CCN(c3ccccc3)CC2)cc1	30.0*	26.4%	11.4	-0.3%	-17.6%	3.2%
COc1ccc(N/C=C2/Sc3ccccc3NC2=O)cc1	87.9*	-4.5%	44.2*	3.5%	-20.2%	-2.6%
O=c1c(-c2ccccc2)nc2cnc(N3CCOCC3)nc2n1CCc1ccccc1	/	/	/	/	/	-0.4%
Cc1nc(SCC(=O)c2cccs2)c2oc3ccccc3c2n1	135.8*	7.9%	55.6*	-1.2%	-1.4%	2.3%
O=C(NCCc1ccccn1)C(F)(F)C(F)(F)C(F)(F)C(F)(F)C(F)(F)C(F)F	-5.0	4.7%	14.5*	4.4%	-2.2%	0.9%
O=C(O)C(Cc1ccccc1)Nc1ccc([N+](=O)[O-])cc1[N+](=O)[O-] (stereo unspecified)	32.4	7.1%	20.3*	7.1%	-10.1%	-25.9%
CC(=O)c1ccc(OCc2ccccc2)c(C)c1O	32.4	9.5%	29.2*	0.8%	-0.8%	4.8%[12.9 µM]
Cc1cc(C)cc(NC2=C(c3ccccc3)C(=O)c3ccccc32)c1	/	/	/	/	-4.3%	/
CC/C(=N\NC(=O)c1ccccc1)c1c(O)n(Cc2ccccc2)c(=O)[nH]c1=O	53.5*	-6.1%	57.4*	-2.8%	8.2%	13.2%
CCC(=O)N1CCc2cc(CNS(=O)(=O)c3ccc(Cl)s3)ccc21	/	/	/	/	-3.1%	/
CN(C)c1ccc(Nc2nc(N)c3ccccc3n2)cc1	/	25.1µM*	-0.9	?	?	?
O=C1c2ccccc2C(=O)N1CCOCCN1C(=O)c2ccccc2C1=O	11.8	-19.2%	-3.8	-0.8%	-2.8%	3.0%
COc1ccc(-c2ccc(SC)nn2)cc1	-5.3	?	-3.3	14.1µM*	?	-9.9%
CCCc1ccc(C(=O)O/N=C(\N)c2ccccn2)cc1	-24.8	?	-2.1	15.8µM*	?	13.0%
COc1ccc(CNc2oc(-c3ccccc3)nc2C#N)cc1	21.3	22.1%	21.7*	0.5%	1.0%	-0.8%
